A selection: hits, their analogues and other compounds. The true share with any hit is near 0.58%.
GRP78 ERSR act: induces the endoplasmic reticulum stress response in human glioma cells; U87-MG GRP78 promoter luciferase reporter, 16 h; Potency, µM, for inactives: at the highest dose activation, actives largely listed as activators; actives 0.02% (n = 420,000); AID 602332; active = well fitted curve in the direction sought with a large enough effect; inconclusive = small, poorly fitted or top-dose-only effect, or another doubt; inactive = no such curve, though single readings can be large; an effect the other way counts as inactive or inconclusive; also: potency is read from the fitted curve at half-maximal effect; series mostly up to about 76 µM; % of control where 0% means no effect; nearly all actives have a fitted effect of over 35% in size
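ERSR induction read as luciferase luminescence (Bright-Glo, 10 min at room temperature) in stably transfected human U87-MG glioma cells exposed to compounds for 16 h, using GRP78 as sensor.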
Six1-Eya2 blk: blocks human Six1 binding to Eya2; AID 651725; Q15475+O00167; actives 0.56% (n = 360,000); activity change, % (no concentration beside the values); AlphaScreen GST-Six1/His-Eya2 binding, biochemical; hits give low values; also: % is scaled to controls: 0 for no effect and ±100 for the full control effect
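Homogeneous AlphaScreen proximity assay pairing GST-Six1 with His-tagged Eya2 (added as 5X mix: 250 nM and 500 nM) in 50 mM Tris pH 8.0, 300 mM NaCl, 1 mM TCEP. Glutathione donor and nickel acceptor beads; 1 h, 37 °C, dark.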
Eya2 inh: blocks the phosphatase activity of human Eya2; O00167; recombinant Eya2, OMFP fluorescence dephosphorylation (OMFP is methylfluorescein phosphate); Potency, µM (doses to about 76.9 µM), for inactives: at the highest dose activity, negative = inhibition, most hits filed as inhibitors; actives 0.006% (n = 330,000); AID 488837; active = well fitted curve in the direction sought with a large enough effect; inconclusive = small, poorly fitted or top-dose-only effect, or another doubt; inactive = no such curve, though single readings can be large; an effect the other way counts as inactive or inconclusive; also: potency is read from the fitted curve at half-maximal effect; % is scaled to controls: 0 for no effect and ±100 for the full control effect
Target sequence (O00167 whole entry, looked up): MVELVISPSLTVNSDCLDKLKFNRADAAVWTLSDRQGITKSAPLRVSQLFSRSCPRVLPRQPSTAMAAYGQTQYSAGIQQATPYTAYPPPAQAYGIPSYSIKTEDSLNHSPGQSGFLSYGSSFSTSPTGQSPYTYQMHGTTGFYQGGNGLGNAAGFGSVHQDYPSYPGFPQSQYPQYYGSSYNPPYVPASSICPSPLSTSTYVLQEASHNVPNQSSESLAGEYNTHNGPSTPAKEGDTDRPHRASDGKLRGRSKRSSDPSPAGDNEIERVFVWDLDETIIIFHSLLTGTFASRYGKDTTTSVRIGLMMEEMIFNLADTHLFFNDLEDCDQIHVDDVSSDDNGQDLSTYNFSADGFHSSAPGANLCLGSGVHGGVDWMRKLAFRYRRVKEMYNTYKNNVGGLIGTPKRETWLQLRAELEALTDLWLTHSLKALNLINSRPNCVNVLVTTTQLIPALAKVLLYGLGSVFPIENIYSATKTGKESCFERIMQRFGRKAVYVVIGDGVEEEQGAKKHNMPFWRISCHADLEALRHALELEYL
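Eya2 (0.2 uM) preincubated 10 min at ambient with compound, then OMFP substrate added at 50 uM; 10 min reaction in 50 mM HEPES pH 7.5, 50 mM NaCl, 5 uM MgCl2, 0.05% BSA, 1 mM DTT. Fluorescence read at Ex 485/Em 525 nm.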
CtBP-E1A blk: CtBP/E1A binding inhibition; AlphaScreen GST-E1A/His-CtBP binding, 1536-well; hits give low values; actives 0.49% (n = 340,000); activity change, % (no concentration beside the values); also: % is scaled to controls: 0 for no effect and ±100 for the full control effect
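In 5 uL wells, 23 nL compound meets equimolar GST-E1A and His-CtBP (5X stock 125 nM each) for 2 h, 37 °C. Beads (5X, 50 ug/mL) then 1 h, 37 °C, dark.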
Numbers without * were called inactive; ? = inconclusive; . = no result given. Rule as the data show it, unless noted: active = activity change below about -65%; inconclusive = mostly about -30% to -63%; inactive = weaker than that.

SMILES	GRP78 ERSR act	Six1-Eya2 blk	Eya2 inh	CtBP-E1A blk
O=C(COC(=O)c1ccc(Cl)nc1)Nc1ccc(S(=O)(=O)N2CCCC2)cc1	-0.2%	-5.9	-6.1%	-0.9
COC(=O)c1ccccc1C(=O)NCC1Cc2cc(-c3nc(C)cnc3C)ccc2O1 (centres undefined)	0.5%	.	.	.
Cc1csc(NC(=O)c2cccn2C)n1	-1.6%	-6.9	-0.9%	-13.4
O=C(Cn1cnc2ccccc21)N/N=C/C(Br)=C/c1ccccc1	-7.8%	0.0	0.0%	-83.4*
COc1ccc(/C=N/NC(=O)c2cnccn2)c(OC)c1OC	-0.3%	1.0	7.4%	.
O=C(Nn1cc(C(=O)Nc2ccc(F)cc2F)c2ccccc2c1=O)c1cnccn1	-5.0%	-72.3*	-23.6%	?
CCCCNC(=O)[C@@H]1CC=C[C@@H]2CCN(CCCC)C(=O)[C@@H]21	-3.6%	.	.	.
O=C(NC(NCc1ccccn1)(C(F)(F)F)C(F)(F)F)c1ccco1	-2.0%	-73.4*	14.0%	?
CC(=NNC(=S)Nc1ccc(C)cc1)c1ccccn1	?	-85.4*	.	-7.6
COc1cc(=O)n2c(c1C(=O)NC(C)c1ccco1)CCN(Cc1ccnc3ccccc13)CC2 (centres undefined)	-0.4%	.	.	.
O=C(N/N=C/C(Cl)=C\c1ccccc1)c1ccco1	-1.8%	-14.1	4.6%	-77.2*
Cc1cccc(NC(=O)CCC(=O)N/N=C/c2ccc(O)cc2O)c1	-4.0%	?	0.9%	-83.9*
Oc1c(CN2CCN(c3ccccn3)CC2)cc(Cl)c2cccnc12	-6.9%	-90.2*	4.3%	-96.8*
COc1ccc(C(=O)NCC2Cc3cc(C)cc(-c4cc(C(C)=O)ccc4F)c3O2)c(OC)c1OC (centres undefined)	-0.8%	.	.	.
NS(=O)(=O)c1ccc(Nc2nc(-c3ccc(F)cc3)cs2)cc1	-0.3%	-11.1	-4.5%	-1.2
Cc1cc([N+](=O)[O-])nn1CC(=O)N/N=C/c1ccccc1O	8.1%	-92.4*	9.7%	?
COc1ccccc1N1CCN(Cc2cc(COC(C)C)c3cccnc3c2O)CC1	-3.5%	.	.	.
Cc1occc1C(=O)Nc1cccc(-c2nc(CNC(=O)c3cccc(C#CC(C)(C)O)c3)c(C)o2)c1	-5.3%	.	.	.
Brc1ccc2c(c1)C(c1ccc(N3CCOCC3)cc1)=NNC(c1cccs1)=N2	31.6µM*	-17.3	-15.8%	-11.2
C/C(=N\NC(=S)Nc1cccc(C)c1)c1ccccc1	5.9%	?	-18.1%	?
O=C(CCCC(=O)N/N=C\c1ccccn1)N/N=C\c1ccccn1	-0.1%	2.0	2.2%	-5.3
O=c1[nH]c(N/N=C\c2ccc(F)cc2)nc2ccccc12	0.2%	-0.6	-7.8%	-13.5
CCOc1ccc(C(=O)N/N=C/c2cccc3cccnc23)cc1	2.7%	-91.8*	21.9%	-98.1*
COc1ccc(C(=O)CSc2nnc(CNc3nc(-c4ccccc4)cs3)n2C)cc1	-3.9%	-70.9*	-2.9%	-69.9*
Cc1ccc2c(c1)C1C=CCC1C(C(=O)O)N2 (centres undefined)	.	.	-5.7%	.
SMILES	GRP78 ERSR act	Six1-Eya2 blk	Eya2 inh	CtBP-E1A blk
COc1cc(=O)n2c(c1C(=O)N(C)Cc1cscn1)CCN(Cc1ccc3c(c1)OCCO3)CC2	-4.5%	.	.	.
CC(=C/c1ccccc1)/C=N/NC(=O)c1cnccn1	-5.5%	3.9	11.4%	-1.1
O=C1C(NS(=O)(=O)c2ccccc2)=C(N2CCN(c3ccc(F)cc3)CC2)C(=O)c2ccccc21	-6.6%	-77.1*	-9.4%	-87.6*
Cc1cc(C(=O)N/N=C/c2ccc([N+](=O)[O-])cc2)c2ccccc2n1	1.7%	-1.6	-0.5%	-11.8
CCCC(=O)NC(c1ccccc1OC)c1ccc2cccnc2c1O (centres undefined)	-0.7%	-88.2*	-6.2%	-83.7*
O=c1c2c(-c3ccccc3)csc2nc2c3ccccc3c(NCCN3CCOCC3)nn12	-3.1%	-82.4*	1.9%	-88.1*
NC(=S)N=Nc1c(O)[nH]c2ccc(F)cc12	-1.6%	-79.7*	-19.2%	12.9
O=C1/C(=C/c2ccc(O)c(O)c2)Oc2ccccc21	9.3%	.	.	.
COc1ccccc1/C=N/Nc1nncc2ccccc12	8.0%	-12.7	-4.0%	-22.7
Nc1nnc(CC(=O)N/N=C/c2ccc(-c3cccc(C(=O)O)c3)o2)s1	1.3%	-65.7*	3.4%	-71.3*
Cc1ccc(NC(=O)CCC(=O)N/N=C/c2ccccc2O)cc1	-0.2%	10.3	-3.8%	.
C/C(=N/NC(=O)c1ccncc1)c1cc2ccc(O)cc2oc1=O	3.0%	-84.6*	?	-5.1
CC(=O)N[C@@H](C)C(=O)NCC1Cc2cccc(-c3ccccc3C(F)(F)F)c2O1 (some centres undefined)	-4.6%	.	.	.
